# The full data set covers some 8,800 targets. This sample favours those with a hit. About 0.5% of all pairs of compound and target were hits. Values without a mark were called inactive.
# What was measured:
# Experiment in all cases: log2 fold change, soluble protein after heating vs DMSO (PISA); higher = thermal stabilisation; K562 lysate, 10 uM; active = over 0.2 and 3.5 SD of the protein, either way, in both replicates (recomputed)
# erlotinib = compound: C#Cc1cccc(Nc2ncnc3cc(OCCOC)c(OCCOC)cc23)c1 [erlotinib]
# How it was run: (§1)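 Thermal stability, expressed as log-two fold change relative to solvent controls, is given from duplicates. Crude K562 extract in PBS pH 7.4 with 1 mM MgCl2, at 1 mg/mL protein, was treated with 10 μM compound for 30 min and heated in aliquots for 3 min across 48°C-58°C. After pooling, adjustment to 0.5% NP-40 at 4°C and centrifugation at 21,000xg for 90 min, supernatant protein was measured by TMTpro 16plex LC-MS/MS with channel sums equalised.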
# [1] = compound: C/C(=N\NC(=O)C1=CC(=CC=C1)S(=O)(=O)N2CCOCC2)/C3=C(C=CC(=C3)Cl)O
# How it was run: as §1
# [2] = compound: C1=CC(=CC=C1C2=NC3=C(N2)C=C(C=C3)C(=O)N)OC4=CC=C(C=C4)Cl
# How it was run: as §1
# [3] = compound: C1=CC2=C(C=CC(=C2)/C=C\3/C(=O)NC(=NCC4=CC=CS4)S3)N=C1
# How it was run: as §1
# [4] = compound: C1=CC2=NC=CN=C2C=C1/C=C/3\C(=O)NC(=O)S3
# How it was run: as §1
# [5] = compound: C1=CC=C(C=C1)C2=NC(=C(N2)C3=CC=NC=C3)C4=CC(=C(C=C4)Cl)O
# How it was run: as §1
# [6] = compound: C1=CC=C2C(=C1)C3=NNC4=CC=CC(=C43)C2=O
# How it was run: as §1
# [7] = compound: C1CCN(C1)C(=O)NC2=CC=CC(=C2)NC3=NC=C(C(=N3)NCCC4=CN=CN4)Br
# How it was run: as §1
# [8] = compound: C1CN(CCC1(CC2=CC=C(C=C2)Cl)N)C3=NC=NC4=C3C=CN4
# How it was run: as §1
# IRAK-1-4 Inhibitor I = compound: C1COCCN1CCN2C3=CC=CC=C3N=C2NC(=O)C4=CC(=CC=C4)[N+](=O)[O-] [IRAK-1-4 Inhibitor I]
# How it was run: as §1
# ibrutinib = compound: C=CC(=O)N1CCC[C@@H](n2nc(-c3ccc(Oc4ccccc4)cc3)c3c(N)ncnc32)C1 [ibrutinib]
# How it was run: as §1
# [9] = compound: CC(=O)c1cnc2ccc(-c3cc(Cl)c(O)c(Cl)c3)nc2c1N[C@H]1CC[C@H](CN(C)C)CC1
# How it was run: as §1
# ralimetinib = compound: CC(C)(C)Cn1c(N)nc2ccc(-c3[nH]c(C(C)(C)C)nc3-c3ccc(F)cc3)nc21 [ralimetinib]
# How it was run: as §1
# [10] = compound: CC(C)(O)CC(=O)NCCn1ccc2ncnc(Nc3ccc(Oc4cccc(C(F)(F)F)c4)c(Cl)c3)c21
# How it was run: as §1
# [11] = compound: CC(C)C1=C2N=C(C=C(N2N=C1)NCC3=CC=CC=C3)NCCCCCCN
# How it was run: as §1
# [12] = compound: CC1=C(C(CC(=O)N1)C2=CC=C(C=C2)C(F)(F)F)C(=O)NC3=C(C=C4C(=C3)C=NN4)F
# How it was run: as §1
# [13] = compound: CC1=C(C2=C(C=C1)C(=O)C3=CC=CC=C3N2CCCN)C
# How it was run: as §1
# [14] = compound: CC1=C(C=C(C=C1)NC(=O)C2=CC(=CC=C2)C(C)(C)C#N)NC3=CC4=C(C=C3)N=CN(C4=O)C
# How it was run: as §1
# [15] = compound: CC1=C(C=C(C=C1)NC(=O)C2=CC(=CC=C2)N(C)C)NC(=O)C3=CC=C(C=C3)O
# How it was run: as §1
# [16] = compound: CC1=CC=C(C=C1)SC2=C3C=C(SC3=CN=C2)C(=O)N
# How it was run: as §1
# Chain of UniProt Q15366 (Q15366 whole entry, looked up): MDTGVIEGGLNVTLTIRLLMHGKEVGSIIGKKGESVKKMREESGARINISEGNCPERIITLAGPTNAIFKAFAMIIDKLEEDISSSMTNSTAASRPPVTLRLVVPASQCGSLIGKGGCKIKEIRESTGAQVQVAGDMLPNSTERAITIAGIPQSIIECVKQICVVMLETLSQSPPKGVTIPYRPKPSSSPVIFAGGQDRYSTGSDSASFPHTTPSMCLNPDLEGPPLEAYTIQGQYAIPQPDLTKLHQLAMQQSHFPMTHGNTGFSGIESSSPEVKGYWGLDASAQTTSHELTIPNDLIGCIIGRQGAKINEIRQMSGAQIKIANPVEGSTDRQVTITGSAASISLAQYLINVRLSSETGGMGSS
# Chain of UniProt O00625 (O00625 whole entry, looked up): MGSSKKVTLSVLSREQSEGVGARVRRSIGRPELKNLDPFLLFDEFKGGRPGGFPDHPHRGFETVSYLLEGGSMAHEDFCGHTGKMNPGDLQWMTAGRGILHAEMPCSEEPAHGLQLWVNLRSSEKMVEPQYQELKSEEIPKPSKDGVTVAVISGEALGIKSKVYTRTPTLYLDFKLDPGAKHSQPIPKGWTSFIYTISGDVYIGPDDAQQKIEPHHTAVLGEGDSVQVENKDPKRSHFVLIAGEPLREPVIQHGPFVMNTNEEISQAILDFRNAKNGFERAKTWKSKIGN
# Chain of UniProt Q9UBF8 (Q9UBF8 whole entry, looked up): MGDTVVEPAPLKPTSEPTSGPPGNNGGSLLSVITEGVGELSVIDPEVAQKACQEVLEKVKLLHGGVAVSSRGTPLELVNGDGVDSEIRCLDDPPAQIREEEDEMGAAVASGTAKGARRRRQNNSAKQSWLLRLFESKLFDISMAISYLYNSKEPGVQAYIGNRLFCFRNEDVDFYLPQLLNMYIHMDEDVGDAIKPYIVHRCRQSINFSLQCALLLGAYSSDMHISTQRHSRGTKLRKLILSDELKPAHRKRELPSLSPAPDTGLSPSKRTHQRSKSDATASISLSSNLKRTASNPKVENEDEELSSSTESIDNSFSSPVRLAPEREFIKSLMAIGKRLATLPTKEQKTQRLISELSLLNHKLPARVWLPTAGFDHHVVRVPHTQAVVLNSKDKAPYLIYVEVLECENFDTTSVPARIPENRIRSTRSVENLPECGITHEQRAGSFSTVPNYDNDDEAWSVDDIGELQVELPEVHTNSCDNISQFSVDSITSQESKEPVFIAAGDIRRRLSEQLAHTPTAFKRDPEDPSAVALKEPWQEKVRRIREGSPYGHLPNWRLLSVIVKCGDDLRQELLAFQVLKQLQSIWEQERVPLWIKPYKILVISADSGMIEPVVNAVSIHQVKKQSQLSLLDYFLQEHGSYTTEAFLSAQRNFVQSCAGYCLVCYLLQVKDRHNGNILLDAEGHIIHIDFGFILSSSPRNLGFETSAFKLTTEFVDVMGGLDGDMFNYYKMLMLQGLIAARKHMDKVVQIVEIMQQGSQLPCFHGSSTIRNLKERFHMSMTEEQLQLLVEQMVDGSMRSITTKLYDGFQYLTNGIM
# Chain of UniProt Q9UHV9 (Q9UHV9 whole entry, looked up): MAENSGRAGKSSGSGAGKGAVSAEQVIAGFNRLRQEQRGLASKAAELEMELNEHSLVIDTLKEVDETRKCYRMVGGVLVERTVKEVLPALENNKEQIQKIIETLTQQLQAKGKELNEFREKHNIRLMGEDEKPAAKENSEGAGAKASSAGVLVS
# Chain of UniProt P49642 (P49642 whole entry, looked up): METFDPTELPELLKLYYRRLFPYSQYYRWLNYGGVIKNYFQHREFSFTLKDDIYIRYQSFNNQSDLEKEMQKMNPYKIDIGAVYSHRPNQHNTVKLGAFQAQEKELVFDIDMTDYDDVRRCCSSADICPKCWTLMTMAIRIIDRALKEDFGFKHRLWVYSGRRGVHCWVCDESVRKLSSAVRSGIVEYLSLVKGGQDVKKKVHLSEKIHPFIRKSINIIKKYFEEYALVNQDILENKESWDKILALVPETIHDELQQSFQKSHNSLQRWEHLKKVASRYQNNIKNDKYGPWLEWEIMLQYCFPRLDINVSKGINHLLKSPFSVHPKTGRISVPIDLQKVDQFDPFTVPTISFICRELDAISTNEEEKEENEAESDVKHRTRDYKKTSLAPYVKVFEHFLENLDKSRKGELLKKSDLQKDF
# Chain of UniProt Q96PU8 (Q96PU8 whole entry, looked up): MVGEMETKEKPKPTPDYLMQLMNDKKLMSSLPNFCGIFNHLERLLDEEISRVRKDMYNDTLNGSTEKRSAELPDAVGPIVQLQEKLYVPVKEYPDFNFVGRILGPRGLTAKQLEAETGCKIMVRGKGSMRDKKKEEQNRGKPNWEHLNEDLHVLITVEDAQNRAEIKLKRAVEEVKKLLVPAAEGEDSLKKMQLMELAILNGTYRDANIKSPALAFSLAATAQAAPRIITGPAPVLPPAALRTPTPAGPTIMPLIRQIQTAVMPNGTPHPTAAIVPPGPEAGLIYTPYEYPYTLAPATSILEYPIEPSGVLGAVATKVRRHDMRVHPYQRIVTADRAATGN
# Chain of UniProt Q86UU1 (Q86UU1 whole entry, looked up): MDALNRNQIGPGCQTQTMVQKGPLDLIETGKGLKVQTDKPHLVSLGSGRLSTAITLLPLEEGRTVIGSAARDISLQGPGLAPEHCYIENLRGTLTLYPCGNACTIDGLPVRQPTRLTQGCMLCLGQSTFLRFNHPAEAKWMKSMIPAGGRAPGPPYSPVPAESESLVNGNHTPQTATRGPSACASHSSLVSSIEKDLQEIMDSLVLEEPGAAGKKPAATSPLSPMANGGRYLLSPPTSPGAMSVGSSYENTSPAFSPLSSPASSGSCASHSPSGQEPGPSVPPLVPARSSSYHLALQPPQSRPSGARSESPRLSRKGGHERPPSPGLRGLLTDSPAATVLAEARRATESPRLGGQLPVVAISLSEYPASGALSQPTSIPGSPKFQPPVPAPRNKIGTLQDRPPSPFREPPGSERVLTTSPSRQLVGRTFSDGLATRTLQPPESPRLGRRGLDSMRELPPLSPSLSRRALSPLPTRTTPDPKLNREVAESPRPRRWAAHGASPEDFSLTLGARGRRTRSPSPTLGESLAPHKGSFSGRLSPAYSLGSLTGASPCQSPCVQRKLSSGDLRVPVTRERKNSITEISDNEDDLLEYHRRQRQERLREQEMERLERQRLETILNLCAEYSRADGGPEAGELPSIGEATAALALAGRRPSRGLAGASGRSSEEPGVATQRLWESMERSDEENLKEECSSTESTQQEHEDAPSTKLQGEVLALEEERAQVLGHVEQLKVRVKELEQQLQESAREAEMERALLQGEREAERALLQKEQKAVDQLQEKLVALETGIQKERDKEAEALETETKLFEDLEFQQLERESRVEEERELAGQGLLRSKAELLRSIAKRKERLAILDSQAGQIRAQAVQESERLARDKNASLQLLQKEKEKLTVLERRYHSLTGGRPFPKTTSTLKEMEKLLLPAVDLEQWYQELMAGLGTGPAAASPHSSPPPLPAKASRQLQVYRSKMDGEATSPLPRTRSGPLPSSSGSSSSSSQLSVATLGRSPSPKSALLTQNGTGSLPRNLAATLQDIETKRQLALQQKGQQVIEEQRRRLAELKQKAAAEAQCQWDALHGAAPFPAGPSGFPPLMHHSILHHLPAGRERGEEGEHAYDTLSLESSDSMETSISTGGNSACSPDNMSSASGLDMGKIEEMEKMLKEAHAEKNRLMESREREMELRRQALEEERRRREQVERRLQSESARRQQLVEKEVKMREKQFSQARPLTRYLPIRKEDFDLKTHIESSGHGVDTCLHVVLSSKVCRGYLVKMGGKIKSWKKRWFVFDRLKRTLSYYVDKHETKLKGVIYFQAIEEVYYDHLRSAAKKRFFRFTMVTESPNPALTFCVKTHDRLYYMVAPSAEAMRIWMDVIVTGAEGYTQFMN
# Chain of UniProt P67775 (P67775 whole entry, looked up): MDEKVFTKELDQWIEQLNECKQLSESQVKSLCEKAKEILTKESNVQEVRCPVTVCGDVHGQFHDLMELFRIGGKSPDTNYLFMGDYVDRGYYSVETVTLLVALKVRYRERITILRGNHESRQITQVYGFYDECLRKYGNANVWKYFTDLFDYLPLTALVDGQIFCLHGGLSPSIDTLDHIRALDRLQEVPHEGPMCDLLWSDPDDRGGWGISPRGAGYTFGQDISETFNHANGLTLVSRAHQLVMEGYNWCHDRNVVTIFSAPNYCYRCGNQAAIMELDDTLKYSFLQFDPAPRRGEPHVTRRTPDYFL
# Chain of UniProt Q13362 (Q13362 whole entry, looked up): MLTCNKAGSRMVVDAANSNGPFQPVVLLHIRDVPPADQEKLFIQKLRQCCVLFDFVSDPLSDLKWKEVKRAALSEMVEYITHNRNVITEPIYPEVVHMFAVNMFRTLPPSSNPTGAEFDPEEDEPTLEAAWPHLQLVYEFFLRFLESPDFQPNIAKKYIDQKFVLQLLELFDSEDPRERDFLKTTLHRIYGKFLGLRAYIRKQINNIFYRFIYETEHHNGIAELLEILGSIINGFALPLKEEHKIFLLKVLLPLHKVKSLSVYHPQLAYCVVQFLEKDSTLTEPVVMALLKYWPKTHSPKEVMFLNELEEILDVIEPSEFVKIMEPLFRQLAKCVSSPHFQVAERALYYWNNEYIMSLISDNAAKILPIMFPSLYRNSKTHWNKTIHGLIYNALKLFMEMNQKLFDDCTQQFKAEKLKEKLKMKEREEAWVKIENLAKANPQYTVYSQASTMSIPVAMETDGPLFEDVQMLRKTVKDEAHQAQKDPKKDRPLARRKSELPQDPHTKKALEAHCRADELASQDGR
# Chain of UniProt Q9H0N5 (Q9H0N5 whole entry, looked up): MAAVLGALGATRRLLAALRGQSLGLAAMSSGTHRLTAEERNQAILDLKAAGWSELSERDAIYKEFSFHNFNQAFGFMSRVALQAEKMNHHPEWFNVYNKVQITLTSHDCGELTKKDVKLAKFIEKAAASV
Target,log2 fold change (erlotinib),log2 fold change [1],log2 fold change [2],log2 fold change [3],log2 fold change [4],log2 fold change [5],log2 fold change [6],log2 fold change [7],log2 fold change [8],log2 fold change (IRAK-1-4 Inhibitor I),log2 fold change (ibrutinib),log2 fold change [9],log2 fold change (ralimetinib),log2 fold change [10],log2 fold change [11],log2 fold change [12],log2 fold change [13],log2 fold change [14],log2 fold change [15],log2 fold change [16]
PLXNB2 (UniProt O15031),-0.014,-0.027,-0.013,-0.04,-0.037,0.005,-0.018,-0.017,0.049,0.004,0.019,0.016,0.035,-0.026,-0.03,0.033,0.006,-0.02,-0.003,-0.016
PFDN2 (UniProt Q9UHV9),-0.055,-0.003,-0.038,0.006,0,-0.027,0.071,0.043,-0.026,-0.015,0.103,0.006,0.08,0.08,0.005,0.016,0.034,-0.017,-0.033,-0.022
QKI (UniProt Q96PU8),-0.023,-0.018,-0.001,-0.005,0.012,-0.029,0.012,0.005,-0.034,0.027,-0.022,-0.012,-0.023,-0.027,0.029,0.065,0.069,-0.094,0.009,-0.023
PIR (UniProt O00625),0.017,-0.212,0.01,0.034,-0.034,0.006,0.151,0.014,0.027,-0.02,0.029,-0.01,-0.017,0.019,0.254 (active),-0.034,0.007,-0.003,0.232,-0.022
PPP2R5C isoform 4 (UniProt Q13362),0.025,-0.048,-0.054,-0.012,-0.009,0.044,-0.01,0.046,0.08,0.002,0.023,-0.011,-0.089,-0.05,-0.032,-0.003,0.095,0.05,0.012,0.001
PHLDB1 (UniProt Q86UU1),0.01,-0.044,0.032,-0.081,-0.031,0.101,-0.158,-0.032,0.068,-0.044,0.05,0.049,-0.094,0.096,-0.021,0.004,-0.009,0.114,-0.001,0.156
PPP2CA (UniProt P67775),-0.088,0.134,-0.057,-0.045,-0.007,0.064,0.016,0.106,-0.027,-0.041,0.042,0.009,0.007,0.083,-0.012,-0.017,-0.034,-0.047,-0.003,0.036
PRIM1 (UniProt P49642),-0.004,0.061,-0.011,-0.01,-0.03,0.02,0,-0.006,0.002,0.003,-0.016,0.014,0.056,0.056,0.016,0.027,-0.019,0.015,0.011,0.02
PCBP2 isoform 3 (UniProt Q15366),-0.017,0.005,-0.027,0.018,0.034,0.012,0.042,0.038,-0.022,-0.026,-0.007,0.025,0.021,0.022,-0.019,-0.034,0.06,-0.017,-0.016,-0.017
PDCD4 (UniProt Q53EL6),0,-0.052,-0.02,-0.003,-0.004,-0.026,0.014,-0.011,0.008,0.015,-0.002,-0.002,0.025,-0.032,0.007,0.025,-0.003,0.032,0.007,0.011
PRPF38A (UniProt Q8NAV1),-0.012,-0.016,0.049,-0.025,0.044,0.05,0.042,0.005,-0.018,0.057,0,-0.001,0.01,-0.011,0.054,0.027,-0.128,0.094,-0.075,0.018
PKP3 isoform 2 (UniProt Q9Y446),0.063,-0.011,0.042,0.009,0.006,-0.011,-0.02,-0.011,-0.013,0.015,0.005,-0.022,-0.028,0.009,-0.006,0.014,0.021,0.004,-0.019,0.052
PRKCD (UniProt Q05655),-0.041,0.016,-0.035,-0.047,-0.01,0.006,-0.023,-0.069,0.019,0.013,0.021,0.162,0.01,-0.005,0.006,0.027,-0.012,-0.004,0.038,0.04
PCBD2 (UniProt Q9H0N5),-0.012,-0.033,0.044,-0.022,0.079,0.005,-0.014,-0.018,-0.015,-0.01,0.035,0.02,0.051,-0.08,0.033,0.025,0.022,0.027,-0.007,-0.03
PI4KB (UniProt Q9UBF8),0.017,-0.108,-0.011,0.038,0.173,0.011,0.193,0.01,-0.065,-0.003,-0.044,0.208,0.021,-0.021,-0.004,-0.015,-0.018,0.022,0,0.012
PICALM (UniProt Q13492),-0.019,-0.035,0.02,-0.021,0.01,-0.06,-0.014,-0.016,0.001,0.026,-0.023,0.011,-0.025,-0.039,-0.004,-0.018,0.004,0.021,-0.004,-0.005

# Source: the supplement of paper PMC10849652
